In PubChem BioAssay:
The source made the active and inactive calls. Unless noted, no rule for the calls is given here.

Columns and labels:
[1] = compounds binding Alexa647 anti-His antibody – biochemical, small-molecule microarray, 635 nm fluorescence, artefact control for SMM control protein annotation, primary screen (AID 1128); conditions: higher = more signal;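 also: score merges feature fluorescence with signal-to-noise for each printed compound spot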
[2] = tested on: Human papillomavirus type 1a E7 protein (residues 1-88); test: HPV1a E7 small-molecule binders, primary screen, biochemical, small-molecule microarray, residues 1-88, 635 nm (AID 1129); conditions: small-molecule microarray binding, fluorescence 635 nm; higher = more signal
[3] = target: Focal adhesion kinase 1 (Homo sapiens) (UniProt Q05397); test: PTK2 protein binding on printed compound slides – biochemical, small-molecule microarray, 635/667 nm fluorescence, BSA, DTT, primary screen (AID 1130); conditions: 635 nm fluorescence, higher = more signal;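 also: composite of spot emission at 667 nm and signal to noise over triplicate slides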
Chain of Focal adhesion kinase 1 (Homo sapiens) (Q05397 whole entry, looked up): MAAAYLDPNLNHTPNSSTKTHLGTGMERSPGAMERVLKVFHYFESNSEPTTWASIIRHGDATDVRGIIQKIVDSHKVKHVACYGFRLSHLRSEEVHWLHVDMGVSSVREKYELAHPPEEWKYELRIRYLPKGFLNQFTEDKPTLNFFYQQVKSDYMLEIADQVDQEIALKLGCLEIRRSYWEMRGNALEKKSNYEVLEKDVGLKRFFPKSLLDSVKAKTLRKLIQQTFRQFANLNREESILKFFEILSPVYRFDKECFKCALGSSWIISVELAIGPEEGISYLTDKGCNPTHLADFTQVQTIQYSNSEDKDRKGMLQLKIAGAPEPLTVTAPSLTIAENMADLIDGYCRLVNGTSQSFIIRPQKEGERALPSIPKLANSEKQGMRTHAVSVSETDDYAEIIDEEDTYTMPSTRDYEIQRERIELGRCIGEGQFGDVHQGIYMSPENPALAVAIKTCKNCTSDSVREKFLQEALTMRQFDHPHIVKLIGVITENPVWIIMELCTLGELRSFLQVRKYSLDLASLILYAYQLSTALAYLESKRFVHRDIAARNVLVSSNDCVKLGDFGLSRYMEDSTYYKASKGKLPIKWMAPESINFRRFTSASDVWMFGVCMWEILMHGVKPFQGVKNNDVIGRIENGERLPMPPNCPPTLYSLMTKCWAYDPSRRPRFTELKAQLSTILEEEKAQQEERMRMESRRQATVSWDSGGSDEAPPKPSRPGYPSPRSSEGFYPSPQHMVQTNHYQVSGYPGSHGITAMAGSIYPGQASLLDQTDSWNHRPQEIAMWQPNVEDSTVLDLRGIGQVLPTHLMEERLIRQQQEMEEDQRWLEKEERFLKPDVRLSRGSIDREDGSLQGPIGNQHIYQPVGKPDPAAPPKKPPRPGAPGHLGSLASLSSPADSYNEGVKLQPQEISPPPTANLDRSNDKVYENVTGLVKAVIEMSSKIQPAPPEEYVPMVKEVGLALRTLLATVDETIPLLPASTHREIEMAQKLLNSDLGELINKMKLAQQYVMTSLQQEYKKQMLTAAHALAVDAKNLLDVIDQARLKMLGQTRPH

[4] = tested on: Fibrinogen (Alexa647-labelled); test: Alexa647-fibrinogen binding to printed small molecules – biochemical, small-molecule microarray, 635/667 nm fluorescence, artefact control for SMM control-protein annotation, profiling panel (AID 1131); conditions: fibrinogen-A647 binding fluorescence, higher = more signal;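 also: z-score merges 667 nm fluorescence with per-spot signal-to-noise over triplicate slides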
[5] = target: Follistatin (Homo sapiens) (UniProt P19883); test: FST protein binding to printed compounds – biochemical, small-molecule microarray, 635/667 nm fluorescence, primary screen (AID 1132); conditions: 635 nm fluorescence, higher = more signal
Chain of Follistatin (Homo sapiens) (P19883 whole entry, looked up): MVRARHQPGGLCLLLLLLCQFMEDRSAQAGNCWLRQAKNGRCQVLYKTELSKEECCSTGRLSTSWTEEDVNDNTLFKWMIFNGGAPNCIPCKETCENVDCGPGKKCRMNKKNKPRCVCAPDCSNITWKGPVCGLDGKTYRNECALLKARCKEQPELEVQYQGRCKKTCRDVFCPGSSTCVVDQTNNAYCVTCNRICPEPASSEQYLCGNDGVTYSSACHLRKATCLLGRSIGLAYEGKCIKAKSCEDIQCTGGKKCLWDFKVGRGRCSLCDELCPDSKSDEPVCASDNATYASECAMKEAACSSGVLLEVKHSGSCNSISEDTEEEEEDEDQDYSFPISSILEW

[6] = target: Fibroblast growth factor 2 (Homo sapiens) (UniProt P09038); test: basic fibroblast growth factor binding to printed compounds – biochemical, small-molecule microarray, 635/667 nm fluorescence, primary screen (AID 1133); conditions: FGF2, fluorescence 635/667, higher = more signal
Chain of Fibroblast growth factor 2 (Homo sapiens) (P09038 whole entry, looked up): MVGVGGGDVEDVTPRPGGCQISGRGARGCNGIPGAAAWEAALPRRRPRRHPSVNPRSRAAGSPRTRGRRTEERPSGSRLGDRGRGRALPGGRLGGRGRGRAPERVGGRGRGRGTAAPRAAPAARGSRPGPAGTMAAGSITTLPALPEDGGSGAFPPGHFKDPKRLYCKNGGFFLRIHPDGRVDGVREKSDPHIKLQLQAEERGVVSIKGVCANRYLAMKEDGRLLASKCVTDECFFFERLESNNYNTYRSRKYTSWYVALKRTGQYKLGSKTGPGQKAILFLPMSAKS

[7] = JC-1 mitochondrial potential readout, lung cancer cells – cell-based, A549, JC-1 fluorescence, basal, 24 h, 100 nL, profiling panel (AID 1138); conditions: higher = more signal;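 also: A549 lung adenocarcinoma cells under basal conditions with no added stimulus; test concentration not given here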
[8] = tested on: Lefty1; test: Lefty1 protein binding to printed compounds – biochemical, small-molecule microarray, 635/667 nm fluorescence, primary screen (AID 1139); conditions: fluorescence 635/667, higher = more signal
[9] = tested on: wheat germ agglutinin (Triticum aestivum), Alexa647-labelled; test: Alexa647-WGA lectin binding to printed small molecules – biochemical, small-molecule microarray, 635/667 nm fluorescence, artefact control for SMM control-protein annotation, profiling panel (AID 1140); conditions: WGA-A647 binding, 635 nm fluorescence, higher = more signal;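 also: score merges 667 nm feature emission with signal to noise over triplicate slides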
[10] = target: Luciferin 4-monooxygenase (Photinus pyralis) (UniProt P08659); test: inhibition of purified Photinus pyralis luciferase – biochemical, luminescence, purified enzyme, 2006 set, primary screen (AID 1141); conditions: purified firefly luciferase, SteadyGlo luminescence, 30 min; higher = more signal, called active from +8 up or from −8 down;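 also: cell-free assay with purified firefly luciferase at 100 ng per well in PBS; test concentration not given here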
Chain of Luciferin 4-monooxygenase (Photinus pyralis) (P08659 whole entry, looked up): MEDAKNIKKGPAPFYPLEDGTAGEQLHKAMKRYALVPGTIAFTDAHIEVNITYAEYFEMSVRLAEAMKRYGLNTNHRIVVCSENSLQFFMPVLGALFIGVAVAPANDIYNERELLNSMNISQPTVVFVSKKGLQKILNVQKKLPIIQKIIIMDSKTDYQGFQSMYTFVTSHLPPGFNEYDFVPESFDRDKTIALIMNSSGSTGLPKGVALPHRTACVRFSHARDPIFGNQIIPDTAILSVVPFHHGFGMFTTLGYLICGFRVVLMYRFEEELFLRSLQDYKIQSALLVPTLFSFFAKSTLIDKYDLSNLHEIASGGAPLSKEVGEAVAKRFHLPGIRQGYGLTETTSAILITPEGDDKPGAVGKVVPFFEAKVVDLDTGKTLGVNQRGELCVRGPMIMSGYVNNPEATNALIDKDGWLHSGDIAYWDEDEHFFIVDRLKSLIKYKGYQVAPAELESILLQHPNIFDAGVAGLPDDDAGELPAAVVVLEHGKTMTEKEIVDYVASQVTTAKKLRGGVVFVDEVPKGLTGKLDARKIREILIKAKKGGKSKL

[11] = tested on: Wnt5a (protein binding on small-molecule microarray); test: small molecules binding Wnt5a protein – biophysical, small-molecule microarray, 635/667 nm fluorescence, primary screen (AID 1142); conditions: 635 nm fluorescence, higher = more signal;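 also: fluorescence read at 667 nm with signal to noise per printed feature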
[12] = ATP-based viability of Huh7 replicon cells – cell-based, CellTiter-Glo luminescence, basal, 48 h, cytotoxicity control for HCV replication inhibitor project, primary screen (AID 1143); conditions: higher = more signal, called active from +8 up or from −8 down;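 also: Huh7 hepatoma cells carrying a hepatitis C replication reporter with no stimulus; test concentration not given here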
[13] = Pseudomonas biofilm growth suppression – PAO1 strain, BacTiter-Glo luminescence, LB-PBS, primary screen (AID 1144); conditions: P. aeruginosa PAO1 biofilm, 12 h, higher = more signal
[14] = basal CRE-LacZ reporter activity in PC12 – cell-based, unstimulated, primary screen (AID 1145); conditions: no forskolin, luminescence, 4.5 h, higher = more signal, called active from +8 up or from −8 down
[15] = forskolin-driven CRE-LacZ activity in PC12 – cell-based, CRE-LacZ reporter, forskolin-stimulated, primary screen (AID 1146); conditions: luminescence, 4.5 h, higher = more signal, called active from +8 up or from −8 down;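 also: PC12 cells with 6xCRE LacZ reporter stimulated by forskolin 10 µM; beta-galactosidase reporter signal reflecting CREB driven transcription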
[16] = target: Streptavidin (Streptomyces avidinii) (UniProt P22629); test: compounds binding control protein streptavidin – biophysical, small-molecule microarray, 635/667 nm fluorescence, artefact control for SMM compound annotation, primary screen (AID 1147); conditions: higher = more signal;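 also: signal reflects streptavidin binding to arrayed compounds as a control protein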
Chain of Streptavidin (Streptomyces avidinii) (P22629 whole entry, looked up): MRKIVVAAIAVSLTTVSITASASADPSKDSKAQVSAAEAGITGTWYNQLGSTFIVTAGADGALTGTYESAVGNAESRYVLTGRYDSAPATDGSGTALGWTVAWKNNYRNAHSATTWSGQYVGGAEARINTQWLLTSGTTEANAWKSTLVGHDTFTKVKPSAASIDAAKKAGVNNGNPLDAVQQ

[17] = probe aInhba binding on compound microarray – biochemical, small-molecule microarray, 635/667 nm fluorescence, primary screen (AID 1148); conditions: higher = more signal;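 also: score merges 667nm spot fluorescence with signal-to-noise for antibody binding to printed compounds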
[18] = target: Torsin-1A (Homo sapiens) (UniProt O14656); test: TOR1A wild-type binding on microarray – cell lysate, small-molecule microarray, lysate, 635/667 nm, primary screen (AID 1149); conditions: COS7 hTOR1A-WT lysate, 635 nm fluorescence, higher = more signal
Chain of Torsin-1A (Homo sapiens) (O14656 whole entry, looked up): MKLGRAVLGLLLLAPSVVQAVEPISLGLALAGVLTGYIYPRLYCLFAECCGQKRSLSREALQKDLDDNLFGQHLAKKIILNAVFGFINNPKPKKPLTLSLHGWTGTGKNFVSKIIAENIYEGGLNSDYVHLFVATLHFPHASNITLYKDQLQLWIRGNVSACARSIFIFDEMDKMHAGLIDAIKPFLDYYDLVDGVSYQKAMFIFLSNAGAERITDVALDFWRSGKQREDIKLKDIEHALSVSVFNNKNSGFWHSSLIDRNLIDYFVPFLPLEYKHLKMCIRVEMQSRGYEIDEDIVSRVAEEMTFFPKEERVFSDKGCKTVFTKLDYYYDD

[19] = target: Torsin-1A (Homo sapiens) (UniProt O14656); test: torsin A mutant lysate binding on microarrays – cell lysate, small-molecule microarray, COS7 lysate, 635/667 nm fluorescence, primary screen (AID 1150); conditions: COS7 hTOR1A mutant lysate, 635 nm fluorescence, higher = more signal;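 also: score pools 667 nm emission and signal to noise measuring lysate protein binding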
[20] = tested on: Sonic hedgehog protein (Shh); test: Sonic hedgehog microarray binding compounds – biochemical, small-molecule microarray, 635/667 nm fluorescence, primary screen (AID 1151); conditions: 635 nm fluorescence, higher = more signal;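 also: Shh protein binding to compounds spotted on small-molecule microarray slides; score combines spot fluorescence intensity with signal-to-noise across triplicate slides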

C=C(C(=O)CC[C@H](OC(=O)c1cccnc1)c1ccc(CO)o1)C(C)C
composite z-score [1]: -0.109
composite z-score [2]: 1.09
composite z-score [3]: -0.22
composite z-score [4]: 0.88
composite z-score [5]: 0.886
composite z-score [6]: 0.962
z-score [7]: -0.559
composite z-score [8]: 1.04
composite z-score [9]: 0.884
z-score [10]: -1.55 (inactive)
composite z-score [11]: 0.159
z-score [12]: 0.3 (inactive)
z-score [13]: 0.232 (inactive)
z-score [14]: 0.48 (inactive)
z-score [15]: 1.17 (inactive)
composite z-score [16]: 0.441
composite z-score [17]: 0.228
composite z-score [18]: 0.684
composite z-score [19]: 0.449
composite z-score [20]: 1.79

O=C1NC(=O)C2C1C=CC(C(O)c1ccc(Br)cc1)N2Nc1ccccn1 (stereo not given)
composite z-score [1]: 1.32
composite z-score [2]: 0.173
composite z-score [3]: 0.231
composite z-score [4]: 0.995
composite z-score [5]: 0.426
composite z-score [6]: 0.657
z-score [7]: 0.631
composite z-score [8]: -0.162
composite z-score [9]: 0.806
z-score [10]: -1.52 (inactive)
composite z-score [11]: 0.336
z-score [12]: -0.0358 (inactive)
z-score [13]: -1.45 (inactive)
z-score [14]: -0.322 (inactive)
z-score [15]: 0.521 (inactive)
composite z-score [16]: 0.363
composite z-score [17]: 0.126
composite z-score [18]: 0.196
composite z-score [19]: 0.301
composite z-score [20]: -0.248

CCOC(=O)C[C@H]1[C@H](OC(=O)c2ccccc2-c2ccccc2)[C@@H](NC(=O)c2ccc3ccccc3n2)c2cc(OCCCO)ccc2N1C(=O)c1ccc2ccccc2n1
composite z-score [1]: 1.22
composite z-score [2]: 0.374
composite z-score [3]: 0.281
composite z-score [4]: 0.74
composite z-score [5]: 0.474
composite z-score [6]: 0.202
z-score [7]: 0.481
composite z-score [8]: 0.659
composite z-score [9]: 0.0363
z-score [10]: 0.761 (inactive)
composite z-score [11]: 0.191
z-score [12]: -0.688 (inactive)
z-score [13]: -1.37 (inactive)
z-score [14]: 1.22 (inactive)
z-score [15]: 0.305 (inactive)
composite z-score [16]: 1.07
composite z-score [17]: -0.117
composite z-score [18]: -0.137
composite z-score [19]: -0.184
composite z-score [20]: 0.389

COCCOC(=O)N1C(=O)[C@@]2(c3cc(C#Cc4ccc(OC)cc4)ccc31)[C@H](C(=O)N1CCCCCCC1)[C@H]1C(=O)O[C@H](c3ccccc3)[C@H](c3ccccc3)N1[C@@H]2c1ccc(O)cc1
composite z-score [1]: -0.0844
composite z-score [2]: 1.12
composite z-score [3]: 0.277
composite z-score [4]: 0.205
composite z-score [5]: 1.38
composite z-score [6]: 0.541
z-score [7]: -1.42
composite z-score [8]: 1.04
composite z-score [9]: 0.351
z-score [10]: -0.0524 (inactive)
composite z-score [11]: 0.164
z-score [12]: -5.16 (inactive)
z-score [13]: -1.11 (inactive)
z-score [14]: -1.02 (inactive)
z-score [15]: -0.841 (inactive)
composite z-score [16]: 0.123
composite z-score [17]: 0.696
composite z-score [18]: 0.536
composite z-score [19]: 0.864
composite z-score [20]: 1.47

CC(C)N1CC=CC23O[C@@H]4C=CCCOC(=O)C4[C@H]2C(=O)N(CCO)[C@@H]3C1=O (stereo not given in full)
composite z-score [1]: -0.517
composite z-score [2]: -1
composite z-score [3]: -0.482
composite z-score [4]: -0.288
composite z-score [5]: -0.194
composite z-score [6]: -0.205
z-score [7]: -0.467
composite z-score [8]: 0.0404
composite z-score [9]: 0.459
z-score [10]: 0.697 (inactive)
composite z-score [11]: -0.496
z-score [12]: -0.102 (inactive)
z-score [13]: -2.21 (inactive)
z-score [14]: -1.99 (inactive)
z-score [15]: -0.665 (inactive)
composite z-score [16]: -0.516
composite z-score [17]: -0.213
composite z-score [18]: 0.862
composite z-score [19]: 0.875
composite z-score [20]: -0.0837
